# Tau ThT inhib – qHTS for Inhibitors of Tau Fibril Formation, Thioflavin T Binding; recombinant tau K18 P301L, heparin-induced fibrillization, ThT fluorescence; Microtubule-associated protein tau (Homo sapiens), P10636; actives 2.1% (n = 270,000); Potency, µM (top dose mostly 57.4 µM), without a hit: top-dose activity, negative = inhibition, actives largely listed as inhibitors; note: potency is the fitted concentration of half-maximal effect; nearly all actives have a fitted effect of over 55% in size
# Target sequence (P10636 561-689 P618L limits assumed): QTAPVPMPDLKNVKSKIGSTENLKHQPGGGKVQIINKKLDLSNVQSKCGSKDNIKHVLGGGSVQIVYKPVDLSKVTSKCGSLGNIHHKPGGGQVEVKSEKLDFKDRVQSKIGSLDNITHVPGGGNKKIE
#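 Heparin-induced fibrillization of the P301L-mutant K18 repeat-domain fragment of human tau was followed by ThT binding in quantitative high-throughput format.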
# Sfp PPTase inh – qHTS Assay for Inhibitors of Bacillus subtilis Sfp phosphopantetheinyl transferase (PPTase); actives 3.5% (n = 310,000); Potency, µM, for the others: largest response in the series, negative = inhibition, actives largely listed as inhibitors; 4'-phosphopantetheinyl transferase ffp (Bacillus subtilis), Q9F4F7; Biochemical Sfp PPTase activity, qHTS;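 note: the enzyme is Sfp with the accession as filed and its product quenches rhodamine fluorescence; potency is the fitted concentration of half-maximal effect; 0% = enzyme reaction without inhibitor and -100% = no enzyme wells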
#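 Sfp 15 nM + cpd, 15 min RT; start w/ rhodamine-CoA 5 uM, BHQ-2-YbbR 12.5 uM (final); 50 mM Hepes pH 7.6, 10 mM MgCl2, 0.01% NP-40, 0.01% BSA; read 525/598 nm at 0 and 30 min.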
# Tau FP inhib – qHTS for Inhibitors of Tau Fibril Formation, Fluorescence Polarization; Potency, µM (doses to about 57.7 µM), without a hit: at the highest dose activity, negative = inhibition, most hits filed as inhibitors; K18 P301L tau heparin fibrillization, Alexa594 FP, 6 h; actives 0.39% (n = 280,000); note: potency is the fitted concentration of half-maximal effect; nearly all actives have a fitted effect of over 55% in size
#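 Quantitative HTS format: compounds meet 15 uM recombinant K18 P301L tau and Alexa 594-tau tracer in 100 mM sodium acetate pH 7; 20 uM heparin triggers fibrillization at 37 C over 6 hr; FP gives the signal.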
# FBPA coupling cs – qHTS Assay for Inhibitors of Fructose-1,6-bisphosphate Aldolase from Giardia Lamblia: Coupling assay counterscreen; coupling enzyme system counterscreen, AmpLite Red fluorescence; activity change, negative = inhibition, % at 58.2 µM, hits read low; actives 0.67% (n = 290,000); in the data active = activity change below about -30%
#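 Coupling enzymes only (glyceraldehyde-3-phosphate) + compound, at 57.5 uM final, 10 min RT; add substrate/coupling/AmpLite Red mix, 20 min RT; fluorescence ex 525/em 598 nm. Actives flag coupling-system interference.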
# Tau fluor cs – Counterscreen qHTS for Inhibitors of Tau Fibril Formation, Fluorescence Polarization | tau K18 P301L (four-repeat tau fragment) Alexa594 fluorescence, heparin fibrillization | actives 0.93% (n = 280,000) | Potency, µM (doses to about 57.7 µM), inactives show at the highest dose activity change, negative = decrease; note: potency is the fitted concentration of half-maximal effect; nearly all actives have a fitted effect of over 55% in size
#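 Human K18 P301L tau (15 uM unlabeled plus 0.24 uM Alexa 594-labeled, final) in 100 mM sodium acetate pH 7 was mixed with compound and 20 uM heparin and incubated 6 hr at 37 C.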
# * hit, by the source's call; ? = inconclusive; . = not tested or not shown; [ ] = remark or other dose. Sampled rows, rich in hits. Any-hit rate of the full collection: about 5.2%. Unless noted, calls come from the whole dose curve; as a rule, active = well fitted curve in the direction sought with a large enough effect; inconclusive = small, poorly fitted or top-dose-only effect, or another doubt; inactive = no such curve, though single readings can be large; an effect the other way counts as inactive or inconclusive. Unless noted, % is set by controls: 0 for no effect and ±100 for the full control effect.
SMILES,Tau ThT inhib,Sfp PPTase inh,Tau FP inhib,FBPA coupling cs,Tau fluor cs
O=C(Cn1c(=O)n(Cc2ccc(Cl)cc2)c(=O)c2cccnc21)Nc1ccccc1C(F)(F)F,6%,.,-17%,.,3%
Clc1ccccc1CSc1nc(NCCc2ccccc2)c2ccccc2n1,-3%,.,-8%,.,-18%
Nc1ccc2nc(-c3cc(Cl)c(N)c(Cl)c3)[nH]c2c1,14µM*,?,14%,-1,?
CCOC(=O)/C(=C/C=C1\Sc2cc(C)c(C)cc2N1CC)C(C)=O,10µM*,16µM*,8%,-1,-28%
CCN(CC)c1ccc(/C=N/NC(=O)c2ccoc2C)cc1,10µM*,6%,-3%,-11,?
COc1ccc(-n2c(=S)[nH]c3[nH]ncc3c2=O)cc1,-4%,50µM*,-2%,-5,0%
Cc1c(C(=O)O)oc2c1-c1nn(Cc3ccccc3Cl)cc1CC2,-11%,.,1%,.,-2%
O=C(NCCc1c[nH]c2ccccc12)c1ccccc1O,.,8%,.,0,.
c1ccc(-n2c(SCc3ccncc3)nnc2-c2ccco2)cc1,-2%,28µM*,4%,2,-1%
CCOC(=O)c1nnc2c(-c3ccc(F)cc3)c(C)nn2c1N,?,.,-1%,.,2%
O=[N+]([O-])c1ccccc1NCCOc1ccccc1,?,-7%,?,1,-20%
CCc1nc2sc3ccccc3c(=O)c2c(=O)n1Cc1ccco1,?,40µM*,-7%,2,-7%
O=C(N/N=C/c1ccccn1)C(=O)N1CCCCCC1,2%,45µM*,-8%,5,7%
Cc1cccc(-c2nc(CSc3nncn4c3cc3oc(C)cc34)c(C)o2)c1,?,.,-6%,.,-22%
Cc1cccn2c(=O)c3cc(C(N)=S)c(=N)n(CCCOC(C)C)c3nc12,?,?,-6%,-3,-7%
Cc1ccccc1-n1nc(C(=O)c2cccs2)cc(-c2nc3ccccc3[nH]2)c1=N,?,5%,3%,1,-22%
Cc1nnc(N2CCN(c3cccc(C(F)(F)F)c3)CC2)c2c1nnn2Cc1ccccc1,-11%,.,-2%,.,-16%
COc1ccc(NC(=S)NCCc2ccccc2OC)c(OC)c1,-14%,89µM*,2%,3,-19%
Cc1cccc(C)c1NC(=O)CSc1ncc2c(n1)-c1ccc(Cl)cc1N(Cc1ccccc1)S2(=O)=O,12%,.,?,.,2%
COCOc1ccc(OC)cc1C(=O)/C=C/c1ccc(OC)c(Br)c1,?,-4%,?,1,0%
CC(C)(C)c1ccc(C(=O)Nc2onc3c2CCCC3)cc1,-15%,.,1%,.,-22%
COc1ccc(OC)c(C2=Nn3c(nnc3-c3ccco3)SC2)c1,-13%,50µM*,-6%,1,-8%
Cc1ccc(S(=O)(=O)c2nc(-c3cccc(C)c3)oc2N2CCN(c3ccccc3)CC2)cc1,3%,.,-7%,.,-15%
COc1ccc(Nc2cc(C)c3cc(NC(=O)Cc4c(F)cccc4Cl)ccc3n2)cc1,?,.,?,.,7.9µM*[quencher]
O=C1CCC(=O)N1CO,.,9%,.,.,.
COc1ccc(N2CCN(CCNC(=O)Nc3ccc(Cl)cc3)CC2)cc1,-15%,-2%,16%,-2,-21%
CCc1nnc(NC(=O)CSc2sc3c(O)cc(=O)[nH]c3c2C#N)s1,.,79µM*,.,-2,.
